# Reference: PubChem BioAssay (NCI)
# The panel holds about 83,000 compounds, 20% with a hit somewhere; the sample as a whole holds those more often.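 Assay: single dose, 48 h. Readout: percent growth (0 = no net growth; negative = cell death). Active: <10.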 The source made the active and inactive calls.
# Legend:
# Assay in all cases: NCI-60 one-dose screen, 48 h (100 = growth as untreated, 0 = no growth, -100 = all killed)
# Settings in all cases: 10 µM unless noted
# [1] = test system: NCI-H23 lung
# [2] = test system: NCI-H226 lung
# [3] = test system: NCI-H322M lung
# [4] = test system: HOP-62 NSCLC
# [5] = test system: NCI-H460 lung
# [6] = test system: HOP-92 NSCLC
# [7] = test system: NCI-H522 lung
# [8] = test system: A549/ATCC NSCLC
# [9] = test system: 786-0 renal
# [10] = test system: COLO 205 colon
Compound,growth [1],growth [2],growth [3],growth [4],growth [5],growth [6],growth [7],growth [8],growth [9],growth [10]
COc1cc2cc(Oc3ccc(NC(=O)Nc4ccc(F)c(C(F)(F)F)c4)cc3)c(C)nc2cc1OCCN1CCCCC1,34.2% (inactive),81.1% (inactive),69.5% (inactive),95.4% (inactive),-69.2% (active),33.5% (inactive),-66.6% (active),-45.9% (active),61.9% (inactive),-64% (active)
[2H]C([2H])([2H])Oc1ccc(/C=C/C(=O)/C=C(/C=C/c2ccc(OC([2H])([2H])[2H])c(OC([2H])([2H])[2H])c2OC([2H])([2H])[2H])OB(F)F)c(OC([2H])([2H])[2H])c1OC([2H])([2H])[2H],59.5% (inactive),88.5% (inactive),97.7% (inactive),85.7% (inactive),91.7% (inactive),74.1% (inactive),45.9% (inactive),84.2% (inactive),70.9% (inactive),43.6% (inactive)
Cc1nc2c(c(-c3ccccc3)n1)Cc1c(ccc3ccccc13)O2,97.8% (inactive),82.2% (inactive),148% (inactive),90.9% (inactive),98.1% (inactive),81.9% (inactive),100% (inactive),96% (inactive),98.7% (inactive),100% (inactive)
COc1cc(C(=O)c2c(-c3ccccc3)oc3ccccc23)cc(OC)c1O,43.2% (inactive),52.8% (inactive),53.4% (inactive),38.2% (inactive),13.9% (inactive),55.4% (inactive),40.2% (inactive),47.3% (inactive),35.6% (inactive),123% (inactive)
Cc1[nH]c(C(=O)Nc2ccccc2OC2CCNC2)c(Cl)c1Cl (stereo not given),87.1% (inactive),80.6% (inactive),92.1% (inactive),78.7% (inactive),72.6% (inactive),72.6% (inactive),60.7% (inactive),101% (inactive),68.9% (inactive),83.5% (inactive)
COc1cc2c(cc1-c1c(C)noc1C)ncc1nc(C3CCOCC3)n(C3CCC(OC(F)F)CC3)c12 (stereo not given),56.7% (inactive),67.9% (inactive),52.4% (inactive),30.4% (inactive),72.6% (inactive),21.8% (inactive),3.74% (active),57.4% (inactive),51.8% (inactive),22.6% (inactive)
O=C(Nc1ncc(Cc2cc(C(F)(F)F)ccc2Cl)s1)C(=S)N1CCOCC1,89.8% (inactive),88.3% (inactive),94.6% (inactive),93% (inactive),100% (inactive),70.4% (inactive),74.7% (inactive),93.8% (inactive),94.6% (inactive),96.4% (inactive)
Cc1ccccc1NC(=O)Cn1cc(CN2CCN(c3ccnc4cc(Cl)ccc34)CC2)nn1,99.2% (inactive),90.9% (inactive),103% (inactive),90.7% (inactive),98.6% (inactive),68.5% (inactive),102% (inactive),106% (inactive),104% (inactive),99% (inactive)
CC(C)=CC(=O)C1C(=O)c2ccccc2C1=O,96.4% (inactive),97.9% (inactive),92.1% (inactive),102% (inactive),102% (inactive),88.5% (inactive),87.2% (inactive),106% (inactive),105% (inactive),115% (inactive)
COc1ccc(/C=C/C(=O)c2ccc(-n3cc(CN4CCN(c5cc6c(cc5F)c(=O)c(C(=O)O)cn6C5CC5)CC4)nn3)cc2)cc1,78.7% (inactive),67.3% (inactive),72.8% (inactive),75.6% (inactive),77.9% (inactive),66.6% (inactive),67.6% (inactive),66.1% (inactive),71.9% (inactive),98.2% (inactive)
COc1cc2c(c(OC)c1OC)CCC(c1cccc(C(=O)Nc3ccc([N+](=O)[O-])cc3)c1)O2 (stereo not given),47.2% (inactive),48.3% (inactive),68.3% (inactive),76.7% (inactive),58.8% (inactive),42.6% (inactive),49.6% (inactive),55.2% (inactive),70.1% (inactive),73.2% (inactive)
O=C1c2c(c3c4cc(F)ccc4oc3c3[nH]c4ccccc4c23)C(=O)N1O,23.4% (inactive),59.3% (inactive),57.7% (inactive),24.2% (inactive),5.01% (active),48.8% (inactive),30.5% (inactive),54.2% (inactive),47.6% (inactive),57.7% (inactive)
Cc1ccc(C23CCC(=O)N2CCc2cncn23)cc1 (stereo not given),97.4% (inactive),96.2% (inactive),99.3% (inactive),94.8% (inactive),110% (inactive),87.2% (inactive),87.9% (inactive),96.7% (inactive),108% (inactive),98.6% (inactive)
CCOC(=O)CC1CSC(N/N=C/c2ccc(O)cc2)=N1 (stereo not given),102% (inactive),105% (inactive),98.6% (inactive),91% (inactive),112% (inactive),80.3% (inactive),97% (inactive),102% (inactive),89.9% (inactive),111% (inactive)
O=C(CNc1ncco1)Nc1ccc(S(=O)(=O)c2ccc(NC(=O)CNc3ncco3)cc2)cc1,4.33% (active),-17.7% (active),75.2% (inactive),32.7% (inactive),-60.4% (active),81% (inactive),-96.9% (active),6.88% (active),20.9% (inactive),-59.9% (active)
CCNc1nc(-c2ccc(Cl)c(OC)c2)c(-c2ccnc(NCCNS(=O)(=O)c3ccc(Cl)cc3)n2)s1,26.2% (inactive),20.8% (inactive),44.9% (inactive),21.5% (inactive),17.1% (inactive),-2.89% (active),-25.5% (active),27.6% (inactive),6.16% (active),26.2% (inactive)
CCN(CC)CCOc1ccc(/C(=C(\C)Cc2ccc(OC)cc2)c2ccc(O)cc2)cc1,59.2% (inactive),74.6% (inactive),54.5% (inactive),25.8% (inactive),-36.4% (active),2.96% (active),-9.94% (active),19.4% (inactive),-37.1% (active),-72.1% (active)
COC1=C(OC)C(=O)C(CCCCCCCCCCO)=C(C)C1=O,35.2% (inactive),96.6% (inactive),112% (inactive),86.4% (inactive),98.8% (inactive),76.6% (inactive),63.7% (inactive),96% (inactive),83.3% (inactive),102% (inactive)
O=C(Nc1ccccc1C(F)(F)F)C1=NCCCCN1,98.5% (inactive),96.1% (inactive),95.1% (inactive),100% (inactive),105% (inactive),97.9% (inactive),86.8% (inactive),102% (inactive),98.8% (inactive),110% (inactive)
CN1CCN(Cn2nc(-c3cc(Cl)cc(Cl)c3Cl)oc2=S)CC1,90% (inactive),96% (inactive),101% (inactive),93.9% (inactive),102% (inactive),119% (inactive),91.1% (inactive),104% (inactive),94.5% (inactive),110% (inactive)
O=C(Nc1ccc(Oc2cccc(F)c2)c(Cl)c1)c1cnccn1,44.9% (inactive),61.8% (inactive),46.3% (inactive),42.4% (inactive),22.1% (inactive),51.5% (inactive),22.3% (inactive),39.1% (inactive),46.5% (inactive),15.5% (inactive)
CN(Cc1ccccc1)c1nc(Cl)c(C2CC(c3ccc(Cl)cc3)=NN2c2cc(Cl)cc(Cl)c2)s1 (stereo not given),94.3% (inactive),102% (inactive),102% (inactive),91.6% (inactive),106% (inactive),91.6% (inactive),91.3% (inactive),95% (inactive),93.8% (inactive),105% (inactive)
COc1c(O[C@@H]2OC(CO)[C@H](O)[C@H](O)C2O)cc2oc3cc(O)c(CC=C(C)C)c(O)c3c(=O)c2c1CC=C(C)C (stereo not given in full),93.5% (inactive),86.6% (inactive),103% (inactive),79% (inactive),101% (inactive),81.1% (inactive),64.6% (inactive),97.4% (inactive),106% (inactive),96.3% (inactive)
CC(C)=CCC[C@](C)(O)C1CC[C@]2(C)[C@@H]1CC[C@@H]1[C@@]3(C)CC/C(=N\OCCC#N)C(C)(C)[C@@H]3CC[C@]12C (stereo not given in full),72.5% (inactive),68% (inactive),98.8% (inactive),89.5% (inactive),79.6% (inactive),105% (inactive),68.7% (inactive),76.2% (inactive),86.2% (inactive),83.9% (inactive)
